Screening results from PubChem.
Mtb bLac sens: beta-lactam sensitization of Mtb H37Rv | M. tuberculosis H37Rv growth with meropenem, percent inhibition | inhibition, % at 25 µM | 330,000 tested, 0.27% active | AID 434955; call rule not given here;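 note: growth measured after seven days incubation then overnight dye step; 0% = bacteria only wells and 100% = bacteria with antibiotic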
GDH-TPI counter-1: inhibits GDH-TPI coupling enzymes, artifact for Mtb FBA screen; 360,000 tested, 1.2% active; inhibition, % at 4.8 µM; AID 588335; GDH-TPI coupled enzyme counterscreen, NADH absorbance; in the data active = inhibition above about 30%;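 note: 0% = DMSO wells and 100% = wells lacking the enzyme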
FadD28 binding: blocks FadD28 binding to the bisubstrate probe. fluorescence polarization. inhibition, % at 12.5 µM. 360,000 tested, 0.22% active; in the data active = inhibition above about 8.5%, passing the limit was not always enough
UGM FP inh: blocks M. tuberculosis UGM enzyme. AID 504406. inhibition, % at 10 µM. purified UGM, fluorescence polarization probe displacement. 320,000 tested, 0.06% active; in the data active = inhibition above about 10%, passing the limit was not always enough
Target sequence (P9WIQ1 whole entry, looked up): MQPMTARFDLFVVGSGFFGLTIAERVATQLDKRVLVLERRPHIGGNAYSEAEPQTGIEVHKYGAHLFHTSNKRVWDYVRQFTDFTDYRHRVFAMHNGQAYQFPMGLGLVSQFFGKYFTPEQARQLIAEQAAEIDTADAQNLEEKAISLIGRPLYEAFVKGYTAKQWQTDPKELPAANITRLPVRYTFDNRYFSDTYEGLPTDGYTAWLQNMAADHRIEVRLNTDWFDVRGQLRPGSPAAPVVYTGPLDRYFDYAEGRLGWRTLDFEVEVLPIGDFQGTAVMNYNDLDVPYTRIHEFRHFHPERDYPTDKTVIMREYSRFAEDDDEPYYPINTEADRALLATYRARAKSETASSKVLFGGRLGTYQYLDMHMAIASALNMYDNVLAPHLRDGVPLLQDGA
Rv3671c protease: inhibitors of M. tuberculosis serine protease Rv3671c. P9WHR9. inhibition, % at 5.96 µM. 320,000 tested, 0.048% active; in the data active = inhibition above about 38%;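 note: extracellular domain of Rv3671c used as enzyme; 0% = enzyme with DMSO and 100% = no enzyme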
FBA Mtb inh: inhibitors of M. tuberculosis fructose-bisphosphate aldolase; P9WQA3; purified M. tuberculosis FBA, fluorescence read-out; inhibition, % at 1 µM; 360,000 tested, 2.3% active; AID 588726;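 note: 0% = vehicle and 100% = reference inhibitor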
Mtb FBA inh conf: confirmation of M. tuberculosis fructose-bisphosphate aldolase inhibitors. shares compounds with FBA Mtb inh. purified M. tuberculosis FBA, fluorescence read-out. inhibition, % at 1 µM. 5,600 tested, 78% active. AID 651616;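 note: 0% = vehicle wells and 100% = reference inhibitor wells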
GDH-TPI counter-2: inhibits GDH-TPI coupling enzymes, flagging Mtb FBA hits; shares compounds with FBA Mtb inh; GDH-TPI coupled enzyme counterscreen, fluorescence; inhibition, % at 1 µM; 5,600 tested, 81% active; AID 652141; in the data active = inhibition above about 10%
Numbers without * were called inactive. Compounds with a hit are over-represented: about 3.7% of the library has one in this group of screens. Cut-off read from the data, not from the text of the source, unless noted: active = inhibition above about 27%; inactive = the rest.

Screening CC(=O)O[C@@H]1[C@H](OC(=O)CC(C)C)c2c(ccc3ccc(=O)oc23)OC1(C)C returned Mtb bLac sens -7, GDH-TPI counter-1 19, FadD28 binding -5, UGM FP inh 5, Rv3671c protease -18 and FBA Mtb inh 15.
For COc1ccc(OCCNC(=O)c2ccc(C)cc2)cc1 the results were Mtb bLac sens 6, GDH-TPI counter-1 -3, UGM FP inh -1, Rv3671c protease 1 and FBA Mtb inh -3.
Screening CCS(=O)(=O)Nc1cccc(C2=NN(S(=O)(=O)CC)C(c3cccs3)C2)c1 (stereo unspecified) returned Mtb bLac sens 3, GDH-TPI counter-1 2, FadD28 binding -4, UGM FP inh -1, Rv3671c protease 3 and FBA Mtb inh 0.
COc1ccc(CCNc2oc(-c3ccccc3OC)nc2C#N)cc1OC was read as Mtb bLac sens 3, GDH-TPI counter-1 9, FadD28 binding 0, UGM FP inh -2, Rv3671c protease 15, FBA Mtb inh 86*, Mtb FBA inh conf 96* and GDH-TPI counter-2 70*.
`O=C(N/N=C/c1cccs1)C(=O)Nc1cccc(Cl)c1` gave Mtb bLac sens 76, GDH-TPI counter-1 20, FadD28 binding -2, UGM FP inh 0, Rv3671c protease 5 and FBA Mtb inh -2.
`COCCNc1oc(-c2ccc(F)cc2)nc1C#N` gave Mtb bLac sens -10, GDH-TPI counter-1 9, FadD28 binding -2, UGM FP inh 1, Rv3671c protease 2, FBA Mtb inh 107*, Mtb FBA inh conf 8 and GDH-TPI counter-2 -1.
Screening COc1cccc(-c2nc(C(=O)NCCCN3CCOCC3)cc3c2[nH]c2ccccc23)c1 returned Mtb bLac sens -8, GDH-TPI counter-1 15, FadD28 binding -10, UGM FP inh 0, Rv3671c protease -5, FBA Mtb inh 38*, Mtb FBA inh conf -1 and GDH-TPI counter-2 -7.
ClCc1nnc(-c2cc3c(s2)CCCC3)o1 was read as GDH-TPI counter-1 -8, FadD28 binding -4 and FBA Mtb inh 4.
Screening Nc1nc2ccccc2cc1-c1cccs1 returned Mtb bLac sens 8, GDH-TPI counter-1 1, FadD28 binding -2, UGM FP inh 1, Rv3671c protease -9, FBA Mtb inh 69*, Mtb FBA inh conf 76* and GDH-TPI counter-2 62*.
`Fc1ccc(-c2nc(-c3cccs3)no2)cc1` gave Mtb bLac sens -2, GDH-TPI counter-1 9, FadD28 binding 0, UGM FP inh -1, Rv3671c protease -3 and FBA Mtb inh -1.
Screening Cc1cc(N/N=C/c2ccc(N(C)C)cc2)c2ccccc2n1 returned Mtb bLac sens 2, GDH-TPI counter-1 31*, FadD28 binding 0, UGM FP inh 0, Rv3671c protease -3, FBA Mtb inh 28*, Mtb FBA inh conf active and GDH-TPI counter-2 167*.
`O=[N+]([O-])c1ccc(O)c(/C=N/n2cnc3ccccc32)c1` gave Mtb bLac sens 4, GDH-TPI counter-1 21, FadD28 binding -1, UGM FP inh -2, Rv3671c protease 13 and FBA Mtb inh -2.
Screening COc1cc(OC)cc(-c2nnc(Nc3nc4c(F)cccc4s3)o2)c1 returned Mtb bLac sens 11, GDH-TPI counter-1 27, FadD28 binding 0, UGM FP inh 0, Rv3671c protease 8, FBA Mtb inh 30*, Mtb FBA inh conf 84* and GDH-TPI counter-2 76*.
Screening OCC1OC(c2ccc(OCc3ccccc3)cc2OCc2ccccc2)C(O)C1O (stereo unspecified) returned GDH-TPI counter-1 -4, FadD28 binding -3 and FBA Mtb inh -1.
`Cc1cc(=O)oc2cc(NC(=O)c3cc(F)ccc3F)ccc12` gave Mtb bLac sens -2, GDH-TPI counter-1 13, FadD28 binding 0, UGM FP inh -1, Rv3671c protease 1 and FBA Mtb inh 7.
`CCC1(c2ccc(F)cc2)NC(=O)N(CC(=O)Nc2ccc(-c3nc4ccc(C)cc4s3)cc2)C1=O` (stereo unspecified) gave Mtb bLac sens 56, GDH-TPI counter-1 23, FadD28 binding -1, UGM FP inh 3, Rv3671c protease -171, FBA Mtb inh 41*, Mtb FBA inh conf active and GDH-TPI counter-2 150*.
For CCOC(=O)Cn1c(-c2ccc(Cl)nc2)nc2ccccc21 the results were Mtb bLac sens 66, GDH-TPI counter-1 11, FadD28 binding 0, UGM FP inh 0, Rv3671c protease -5, FBA Mtb inh 43*, Mtb FBA inh conf 122* and GDH-TPI counter-2 106*.
Cc1ccc2nc(-c3ccc(NC(=O)CNC4CC4)cc3)sc2c1 was read as GDH-TPI counter-1 14, FadD28 binding -2, FBA Mtb inh 28*, Mtb FBA inh conf 48* and GDH-TPI counter-2 39*.
COC1CCC2(C)C(=CCC3C4CC(O)CC4(C)CCC32)C1 (stereo unspecified) was read as GDH-TPI counter-1 2, FadD28 binding -3 and FBA Mtb inh -2.
For COc1ccccc1C(=O)NCC(=O)N(C)Cc1nc2ccccc2c(=O)[nH]1 the results were GDH-TPI counter-1 -3, FadD28 binding -4 and FBA Mtb inh 0.
`C[C@H](O)[C@@H]1C(=O)N2CCc3c([nH]c4ccccc34)[C@@H]2C[C@@H]1N(C)C(=O)NC1CCCCC1` gave GDH-TPI counter-1 11, FadD28 binding 0, FBA Mtb inh 87*, Mtb FBA inh conf 157* and GDH-TPI counter-2 116*.
Screening Cc1ccc2c(N)c(C)ccc2c1 returned Mtb bLac sens -4, GDH-TPI counter-1 13, FadD28 binding 0, UGM FP inh -1, Rv3671c protease -1, FBA Mtb inh 49*, Mtb FBA inh conf -2 and GDH-TPI counter-2 -6.
For Nc1nc(-c2ccc(-c3ccccc3)cc2)cs1 the results were Mtb bLac sens 55, GDH-TPI counter-1 3, FadD28 binding 0, UGM FP inh 0, Rv3671c protease -5, FBA Mtb inh 33*, Mtb FBA inh conf active and GDH-TPI counter-2 active.
For Nc1c(Cl)cc(Cl)cc1C(=O)OCC(=O)N1CCCC1 the results were Mtb bLac sens 31, GDH-TPI counter-1 0, FadD28 binding -1, Rv3671c protease -4, FBA Mtb inh 95*, Mtb FBA inh conf 137* and GDH-TPI counter-2 107*.
`Cc1ccc2c(c1)CCCO[C@]21O[C@H](CCO)C[C@H](O)[C@H]1O` gave FadD28 binding -3 and FBA Mtb inh 1.
